Data reported in PubChem BioAssay (Tox21).
Records with an inconclusive call do not appear. Entries that show only a call come without a potency. Activity calls are given as the source filed them. Unless noted, calls come from the whole dose curve; as a rule, active = well fitted curve in the direction sought with a large enough effect in the repeat runs; inconclusive = weak or mixed curves; inactive = no such curve, though single readings can be large; an effect the other way counts as inactive or inconclusive.

How the values were obtained:
[1] = A CellTox Green Cytotoxicity Assay to monitor cytotoxicity in HepG2 cells - 0 hour (AID 1224882); note: nearly all actives have a fitted effect of over 35% in size
How it was run: (§1)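 Measurements at 0, 8, 16, 24, 32 and 40 h of treatment captured CellTox Green fluorescence in HepG2 cells that had been co-plated with reagent and preincubated 5 h at 37 C/5% CO2.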

[2] = A CellTox Green Cytotoxicity Assay to monitor cytotoxicity in HepG2 cells - 32 hour (AID 1224883); note: nearly all actives have a fitted effect of over 50% in size; note: potency is the fitted concentration of half-maximal effect
How it was run: as §1

[3] = A CellTox Green Cytotoxicity Assay to monitor cytotoxicity in HEK293 cells - 8 hour (AID 1224884); note: nearly all actives have a fitted effect of over 35% in size; note: potency is the fitted concentration of half-maximal effect
How it was run: (§2)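 Tox21 screen in HEK293: membrane-impermeant cyanine dye fluoresces on binding dead-cell DNA; compound pinned 5 h post-seeding, plates held at 37 C, signal read repeatedly through 40 h.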

[4] = qHTS RealTime-Glo MT Cell Viability Assay in HepG2 cells - 16 hour (AID 1224885); note: nearly all actives have a fitted effect of over 50% in size
How it was run: (§3)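 Viability was tracked continuously by NanoLuc luminescence from prosubstrate reduced by living HepG2 cells, at successive time points over 40 h of compound exposure. Cells with reagent were preincubated 5 h at 37 °C before compound addition.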

[5] = qHTS RealTime-Glo MT Cell Viability Assay in HEK293 cells - 24 hour (AID 1224886); note: top concentration of the series differs between compounds; nearly all actives have a fitted effect of over 50% in size
How it was run: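 Viability tracked continuously by luminescence as live cells reduce a prosubstrate for NanoLuc; HEK293 cells preincubated 5 h, compound-treated at 37 C, and read at 0, 8, 16, 24, 32 and 40 h.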

[6] = qHTS RealTime-Glo MT Cell Viability Assay in HEK293 cells - 8 hour (AID 1224887); note: nearly all actives have a fitted effect of over 50% in size; note: potency is the fitted concentration of half-maximal effect
How it was run: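 HEK293 + NanoLuc + prosubstrate, 600 cells/well; 5 h, 37 C/5% CO2; compound 23 nL in DMSO by pintool; 37 C; luminescence read at 0, 8, 16, 24, 32 and 40 h time points.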

[7] = qHTS RealTime-Glo MT Cell Viability Assay in HepG2 cells - 0 hour (AID 1224889); note: nearly all actives have a fitted effect of over 50% in size
How it was run: as §3

[8] = A CellTox Green Cytotoxicity Assay to monitor cytotoxicity in HepG2 cells - 8 hour (AID 1224890); note: nearly all actives have a fitted effect of over 45% in size
How it was run: as §1

[9] = qHTS assay to identify small molecule antagonists of the estrogen receptor alpha (ER-alpha) signaling pathway using the BG1 cell line in the presence of 0.1 nM 17-beta-estradiol - cell viability counter screen (AID 1259241); note: nearly all actives have a fitted effect of over 40% in size
How it was run: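 Cytotoxicity counter-screen: live-cell protease activity measured by fluorescence (30 min reagent step) in the same wells. Cells were VM7Luc4E2 with endogenous ER-alpha and ERE-driven luciferase, treated 22 hr at 37C alongside 0.1 nM 17beta-estradiol final.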

[10] = qHTS assay to identify small molecule antagonists of the androgen receptor (AR) signaling pathway using the MDA cell line in the presence of 0.5 nM R1881 - cell viability counter screen (AID 1259242); note: nearly all actives have a fitted effect of over 45% in size
How it was run: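 Concentration-response screen of compounds for toxicity in MDA-kb2 reporter cells: 16 hr at 37C with 0.5 nM R1881, endpoint live-cell protease fluorescence measured in the reporter wells.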

[11] = molecular target: Estrogen receptor (Homo sapiens) (UniProt P03372); assay: qHTS assay to identify small molecule antagonists of the estrogen receptor alpha (ER-alpha) signaling pathway using the BG1 cell line in the presence of 0.1 nM 17-beta-estradiol (AID 1259244); note: nearly all actives have a fitted effect of over 50% in size; note: potency is the fitted concentration of half-maximal effect
How it was run: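 Compounds were tested against 0.1 nM (final) 17beta-estradiol in VM7Luc4E2 cells, which express full-length ER-alpha and an ERE-luciferase reporter; luminescence was recorded following 22 h exposure.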

[12] = qHTS assay to identify small molecule HDAC inhibitors (AID 1259364);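 note: wild-type HCT-116 cells with endogenous class I/II HDAC activity; top concentration of the series differs between compounds; nearly all actives have a fitted effect of over 45% in size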
How it was run: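 Screening used wild-type human colon HCT-116 cells incubated overnight, dosed with compounds for 2 hours, and assayed with a homogeneous luminogenic HDAC I/II reagent for 30 minutes at room temperature.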

[13] = qHTS assay to identify small molecule HDAC inhibitors - cell viability counter screen (AID 1259365)
How it was run: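 CellTiter-Glo luminescence (30 min, room temperature) reported viability after a 2 h compound exposure at 37 C. Cells: wild-type HCT-116, 1,500 per well, seeded the night before.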

[14] = qHTS assay to identify small molecule agonists of the sonic hedgehog signaling (Shh) pathway - cell viability counter screen (AID 1259366); note: nearly all actives have a fitted effect of over 50% in size; note: potency is the fitted concentration of half-maximal effect
How it was run: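 Cytotoxicity counter screen: CellTiter-Fluor reagent added after 23 h compound exposure, then 1 h at 37C and fluorescence read. Cells were 3T3 Gli1-Luc, seeded 2,000 per well and dosed 4 h post-plating.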

[15] = A CellTox Green Cytotoxicity Assay to monitor cytotoxicity in HEK293 cells - 32 hour (AID 1224881); note: nearly all actives have a fitted effect of over 40% in size
How it was run: as §2

[16] = A CellTox Green Cytotoxicity Assay to monitor cytotoxicity in HEK293 cells - 16 hour (AID 1224888); note: nearly all actives have a fitted effect of over 35% in size
How it was run: as §2

[17] = molecular target: Androgen receptor (Homo sapiens) (UniProt P10275); assay: qHTS assay to identify small molecule antagonists of the androgen receptor (AR) signaling pathway using the MDA cell line in the presence of 0.5 nM R1881 (AID 1259243); note: nearly all actives have a fitted effect of over 50% in size
How it was run: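 With R1881 held at 0.5 nM (final), compound effects on MMTV-luciferase expression in MDA-kb2 cells were scored by luminescence after a 16 hr, 37C incubation.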

[18] = qHTS assay to identify small molecule agonists of the sonic hedgehog signaling (Shh) pathway (AID 1259368; calls by dose curve;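 note: NIH/3T3-derived 3T3Gli1-Luc cells carrying a stable Gli1-driven firefly luciferase reporter; series mostly up to about 92 µM; nearly all actives have a fitted effect of over 15% in size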)
How it was run: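 Hedgehog pathway agonism scored by increased firefly luciferase luminescence in 3T3Gli1-Luc cells treated 24 hr at 37 C; detection used a 30 min room-temperature reagent incubation.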

[19] = qHTS assay to identify small molecule antagonists of the sonic hedgehog signaling (Shh) pathway - cell viability counter screen (AID 1259367); note: nearly all actives have a fitted effect of over 55% in size; note: potency is the fitted concentration of half-maximal effect
How it was run: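 Conditioned medium drove Shh signaling in 3T3 Gli1-Luc cells exposed to compounds at 37C and 5% CO2. Viability was determined from CellTiter-Fluor fluorescence, with reagent incubated 1 hr after 23 hr of treatment.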

Estrogen receptor (Homo sapiens), sequence (P03372 whole entry, looked up): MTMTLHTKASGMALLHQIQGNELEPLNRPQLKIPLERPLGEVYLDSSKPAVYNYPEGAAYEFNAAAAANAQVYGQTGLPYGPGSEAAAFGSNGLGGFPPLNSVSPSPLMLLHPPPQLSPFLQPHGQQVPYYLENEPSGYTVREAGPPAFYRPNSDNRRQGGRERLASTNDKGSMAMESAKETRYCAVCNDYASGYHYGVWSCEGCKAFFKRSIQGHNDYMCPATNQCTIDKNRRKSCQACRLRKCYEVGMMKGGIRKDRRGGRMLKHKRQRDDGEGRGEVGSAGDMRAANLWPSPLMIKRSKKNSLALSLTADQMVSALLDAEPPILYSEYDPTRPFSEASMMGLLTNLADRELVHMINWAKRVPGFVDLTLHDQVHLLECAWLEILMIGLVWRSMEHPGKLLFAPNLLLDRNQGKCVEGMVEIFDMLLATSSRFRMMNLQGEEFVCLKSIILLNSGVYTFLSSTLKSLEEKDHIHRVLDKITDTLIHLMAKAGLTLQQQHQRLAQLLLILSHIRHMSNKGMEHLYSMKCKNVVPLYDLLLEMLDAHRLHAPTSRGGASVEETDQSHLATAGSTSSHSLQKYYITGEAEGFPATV
Androgen receptor (Homo sapiens), sequence (P10275 whole entry, looked up): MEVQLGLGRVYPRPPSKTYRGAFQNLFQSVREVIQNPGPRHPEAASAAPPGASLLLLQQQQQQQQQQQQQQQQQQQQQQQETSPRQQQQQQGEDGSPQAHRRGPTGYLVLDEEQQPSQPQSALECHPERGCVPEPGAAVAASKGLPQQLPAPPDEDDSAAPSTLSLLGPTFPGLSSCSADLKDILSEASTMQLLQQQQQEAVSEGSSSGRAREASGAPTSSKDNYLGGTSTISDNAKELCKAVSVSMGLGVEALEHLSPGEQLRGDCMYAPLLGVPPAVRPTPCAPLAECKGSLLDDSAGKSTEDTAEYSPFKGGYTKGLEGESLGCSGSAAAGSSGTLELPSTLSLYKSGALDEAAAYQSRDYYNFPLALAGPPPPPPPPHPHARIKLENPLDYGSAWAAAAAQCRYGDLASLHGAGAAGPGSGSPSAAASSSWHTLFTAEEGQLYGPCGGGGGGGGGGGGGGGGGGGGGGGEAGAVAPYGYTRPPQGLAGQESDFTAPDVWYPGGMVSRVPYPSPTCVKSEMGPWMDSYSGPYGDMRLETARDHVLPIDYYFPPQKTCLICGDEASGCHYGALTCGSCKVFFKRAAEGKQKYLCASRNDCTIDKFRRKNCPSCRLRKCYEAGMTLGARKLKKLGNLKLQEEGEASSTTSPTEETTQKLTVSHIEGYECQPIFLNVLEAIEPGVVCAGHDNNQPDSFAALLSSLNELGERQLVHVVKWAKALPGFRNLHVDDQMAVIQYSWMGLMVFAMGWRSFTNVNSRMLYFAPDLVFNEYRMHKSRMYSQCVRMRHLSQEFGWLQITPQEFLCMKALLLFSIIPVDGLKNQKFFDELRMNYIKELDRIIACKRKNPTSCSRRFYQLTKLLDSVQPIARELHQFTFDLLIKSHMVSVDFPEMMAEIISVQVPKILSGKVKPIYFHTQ

| Compound | outcome [1] | Potency [2] | Potency [3] | Potency [4] | Potency [5] | Potency [6] | Potency [7] | Potency [8] | outcome [9] | outcome [10] | Potency [11] | Potency [12] | outcome [13] | Potency [14] | Potency [15] | Potency [16] | Potency [17] | outcome [18] | Potency [19] |
| --- | --- | --- | --- | --- | --- | --- | --- | --- | --- | --- | --- | --- | --- | --- | --- | --- | --- | --- | --- |
| CC1(C)C(=O)NC(=O)NC1=O | inactive | inactive | 49 µM (active) | inactive | inactive | inactive | inactive | inactive | inactive | inactive | inactive | inactive | inactive | inactive | – | – | – | – | – |
| CCOP(=O)(OCC)OP(=O)(OCC)OCC | – | inactive | inactive | inactive | – | inactive | inactive | inactive | inactive | inactive | – | inactive | inactive | inactive | inactive | inactive | inactive | inactive | – |
| CCOP(=S)(OCC)Oc1cc(-c2ccccc2)on1 | – | inactive | inactive | inactive | inactive | – | – | inactive | – | inactive | inactive | inactive | inactive | inactive | inactive | inactive | – | – | inactive |
| CC(C1CC1)C(O)(Cn1cncn1)c1ccc(Cl)cc1 (configuration not stated) | – | – | inactive | inactive | – | inactive | inactive | inactive | inactive | inactive | – | inactive | inactive | inactive | inactive | inactive | – | inactive | inactive |
| CCCCOC(=O)c1ccccc1N | inactive | – | inactive | inactive | inactive | inactive | – | – | inactive | inactive | – | inactive | inactive | inactive | – | – | – | – | inactive |
| OC(c1ccc(F)cc1)(c1cncnc1)c1ccccc1Cl (configuration not stated) | inactive | – | inactive | inactive | – | inactive | inactive | inactive | inactive | inactive | inactive | inactive | inactive | inactive | – | inactive | – | inactive | – |
| C=CCC1=C(C)[C@@H](OC(=O)[C@@H]2[C@@H](C=C(C)C)C2(C)C)CC1=O | inactive | 49 µM (active) | inactive | – | – | 6.92 µM (active) | inactive | inactive | – | – | 24.3 µM (active) | inactive | inactive | – | – | inactive | – | inactive | – |
| CCOP(=S)(Oc1cnc(C(C)(C)C)nc1)OC(C)C (configuration not stated) | inactive | inactive | inactive | inactive | – | inactive | inactive | inactive | inactive | inactive | – | inactive | inactive | inactive | – | inactive | – | inactive | inactive |
| CC1(C(=O)Nc2ccc(O)c(Cl)c2Cl)CCCCC1 | – | – | inactive | inactive | – | – | – | – | inactive | inactive | – | inactive | inactive | 43.3 µM (active) | – | inactive | – | inactive | 43.3 µM (active) |
